Source: the supplement of paper PMC3545927
The other results are listed elsewhere or left out. No count for the full screen is at hand.

Biological target: furin, P09958
Experiment: furin cleavage Z-score vs untreated control; higher = more cleavage, active = 3.5 or more, inactive = 1 or less, 8 variable residues between constant flanks
Outline: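 Peptides 8 residues long, fused to a cDNA oligonucleotide, were fixed to magnetic beads by the N-terminus and exposed to purified furin. The 0.01 ml reactions contained 50 mM HEPES pH 7.5 with CaCl2 and NaCl at 1:10 enzyme:substrate and ran 7.5, 15 or 30 min. For the cleavage Z-score, log counts of sequenced released DNA were compared with furin-free reactions, lowess-adjusted and scaled by median absolute deviation.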

Chain of furin, P09958 (P09958 whole entry): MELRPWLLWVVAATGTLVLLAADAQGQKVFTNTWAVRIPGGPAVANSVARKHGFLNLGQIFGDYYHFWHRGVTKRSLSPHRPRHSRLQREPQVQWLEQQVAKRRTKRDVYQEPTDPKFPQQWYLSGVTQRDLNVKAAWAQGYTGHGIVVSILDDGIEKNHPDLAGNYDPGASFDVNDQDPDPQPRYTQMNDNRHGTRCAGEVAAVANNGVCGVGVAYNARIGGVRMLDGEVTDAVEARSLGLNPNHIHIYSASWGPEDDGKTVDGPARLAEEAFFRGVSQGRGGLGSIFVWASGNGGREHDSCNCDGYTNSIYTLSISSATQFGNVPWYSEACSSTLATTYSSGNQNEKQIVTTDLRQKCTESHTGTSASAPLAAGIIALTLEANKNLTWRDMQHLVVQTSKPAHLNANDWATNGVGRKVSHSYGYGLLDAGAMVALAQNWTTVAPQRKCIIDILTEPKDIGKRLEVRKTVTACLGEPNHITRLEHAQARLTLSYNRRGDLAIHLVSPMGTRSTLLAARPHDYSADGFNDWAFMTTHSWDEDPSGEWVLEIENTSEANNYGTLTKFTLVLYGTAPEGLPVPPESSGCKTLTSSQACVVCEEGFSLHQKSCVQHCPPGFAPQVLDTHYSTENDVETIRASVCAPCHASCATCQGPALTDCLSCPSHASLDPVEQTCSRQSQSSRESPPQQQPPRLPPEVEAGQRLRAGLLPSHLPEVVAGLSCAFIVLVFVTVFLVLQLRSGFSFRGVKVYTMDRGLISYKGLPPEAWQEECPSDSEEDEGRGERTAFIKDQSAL

Sequence	furin cleavage Z-score (7.5 min)	furin cleavage Z-score (15 min)	furin cleavage Z-score (30 min)
CAMEDCSQHLAGNASASA [HC1711]	0.722 (inactive)	2.02	1.16
CAIITSLTGRAGNASASA [HC682]	-0.473 (inactive)	0.458 (inactive)	0.0661 (inactive)
CARLEVVTSTAGNASASA [HC2273]	0.609 (inactive)	1.11	-1.08 (inactive)
CARNARHADGAGNASASA [FS-3002]	3.28	5.44 (active)	3.84 (active)
CARLARFADGAGNASASA [FS-2429]	-1.13 (inactive)	2.8	0.514 (inactive)
CARNARIVHLAGNASASA [FS-1755]	0.861 (inactive)	0.108 (inactive)	-0.00636 (inactive)
CARNARNVSQAGNASASA [FS-3003]	4.25 (active)	6.14 (active)	5.98 (active)
CAAQPGYPWPAGNASASA [HC199]	0.109 (inactive)	0.367 (inactive)	0.143 (inactive)
CAEYPVGSQLAGNASASA [HC1237]	-1.22 (inactive)	-1.49 (inactive)	-1.3 (inactive)
CARQKRSMEEAGNASASA [FS-3260]	7.94 (active)	7.89 (active)	8.14 (active)
CARQKRSIHEAGNASASA [FS-3036]	9.78 (active)	11 (active)	9.29 (active)
CAREFDEMEEAGNASASA [HC1012]	-0.916 (inactive)	-1.39 (inactive)	-1.93 (inactive)
CARQKRSINLAGNASASA [FS-2587]	7.01 (active)	6.9 (active)	10.1 (active)
CASTPCSAHEAGNASASA [HC2572]	-0.869 (inactive)	-0.151 (inactive)	0.67 (inactive)
CAVEKRGVHEAGNASASA [FS-1813]	-1.62 (inactive)	-0.803 (inactive)	-0.675 (inactive)
CARQTRSSTEAGNASASA [FS-2174]	0.51 (inactive)	2.13	2.17
CARVNRSVHEAGNASASA [FS-2244]	0.826 (inactive)	3.34	3.78 (active)
CADIIICDECAGNASASA [HC816]	-1.61 (inactive)	-0.956 (inactive)	0.174 (inactive)
CARQKRIIGGAGNASASA [FS-2754]	-1.16 (inactive)	-0.537 (inactive)	0.0214 (inactive)
CARQKREIDVAGNASASA [FS-3035]	10.8 (active)	12.7 (active)	11.5 (active)
CARQKRSIVVAGNASASA [FS-2507]	7.83 (active)	9.33 (active)	8.84 (active)
CARQIRYSVPAGNASASA [FS-1767]	0.304 (inactive)	0.942 (inactive)	-0.474 (inactive)

Sequence	furin cleavage Z-score (7.5 min)	furin cleavage Z-score (15 min)	furin cleavage Z-score (30 min)
CARQIRGLEEAGNASASA [FS-2443]	0.837 (inactive)	3.93 (active)	3.31
CAWLQYFLTRAGNASASA [HC583]	-0.459 (inactive)	-0.712 (inactive)	-0.977 (inactive)
CASWAIKWEYAGNASASA [HC516]	-0.904 (inactive)	-1.39 (inactive)	0.896 (inactive)
CARDQRDKDGAGNASASA [FS-2412]	0.132 (inactive)	-0.98 (inactive)	-1.37 (inactive)
CARAVRSINEAGNASASA [FS-2411]	6.03 (active)	6.9 (active)	7.81 (active)
CARKRRDTGGAGNASASA [FS-2346]	5.14 (active)	4.44 (active)	2.79
CARGLRSIMEAGNASASA [FS-1709]	-0.826 (inactive)	0.557 (inactive)	1.78
CARKRRSKSRAGNASASA [FS-2272]	5.87 (active)	6.56 (active)	5.23 (active)
CAETKRSINEAGNASASA [FS-2539]	-1.27 (inactive)	-0.817 (inactive)	-0.177 (inactive)
CARKRRSQDGAGNASASA [FS-1858]	8.67 (active)	10.1 (active)	6.23 (active)
CATTPCSGSTAGNASASA [HC1938]	-0.179 (inactive)	-0.988 (inactive)	-0.748 (inactive)
CAEVVTETWVAGNASASA [HC153]	-0.809 (inactive)	-0.763 (inactive)	-1.97 (inactive)
CAEDGVNYATAGNASASA [HC240]	-0.763 (inactive)	-1.25 (inactive)	-0.298 (inactive)
CARKRRQSEGAGNASASA [FS-1733]	10.4 (active)	12.6 (active)	8.83 (active)
CASKSRIKKDAGNASASA [FS-91]	7.52 (active)	6.56 (active)	6.64 (active)
CARKRRLVAPAGNASASA [FS-2216]	3.99 (active)	5.02 (active)	5.53 (active)
CALNPREKKDAGNASASA [FS-941]	-0.953 (inactive)	0.314 (inactive)	0.019 (inactive)
CAKTRRSVDGAGNASASA [FS-2248]	6.46 (active)	7.09 (active)	5.86 (active)
CAYPVREKKDAGNASASA [FS-739]	-0.917 (inactive)	0.614 (inactive)	0.838 (inactive)
CARALRLVDGAGNASASA [FS-2410]	-0.828 (inactive)	-0.615 (inactive)	-0.629 (inactive)
CATERLYVGGAGNASASA [HC1499]	0.0385 (inactive)	0.416 (inactive)	-0.694 (inactive)
CARPKRKVAPAGNASASA [FS-2284]	1.89	0.659 (inactive)	3.08
